Test [1] in a line: inhibitors of TNFa-induced NFkB p65 translocation, primary screen, imaging, HUVEC, MLSMR starter and 10KST1 sets (AID 438;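 active means inhibition above 20% together with a positive visual image hit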;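 further: compound added about 3h40 before a 20 min TNFalpha stimulation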;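 on inhibition: signal is the nuclear over cytoplasmic p65 intensity ratio per well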). The conditions noted are these: HUVEC TNFa-induced p65 nuclear translocation; cell count: measured here: nuclei count (cytotoxicity indicator), at 2.08 µM; inhibition: at 2 µM, stronger effect = higher value, 0% TNFa-plus-vehicle, 100% no-TNFa wells.
The nature of test [2]: reduction of polyQ htt aggregates in cells – imaging, exon1htt(103Q)mCFP cells, high-content imaging, primary screen (AID 483;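 active means visual image review flags a hit and inhibition of aggregation exceeds 20%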;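 further: compound exposure lasted 3 days before fixation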;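 on nuclei count: percent of the per-plate median nuclei count of sample wells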). The note with it: exon1htt(103Q)mCFP cell line, aggregate imaging, at 2 µM; inhibition of aggregation: stronger effect = higher value; nuclei count: measured here: cell count, toxicity.
Test [3] in a line: endothelial E-selectin expression blockers – imaging, HUVEC, immunofluorescence, MLSMR starter and 10KST1 sets, primary screen (AID 487;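 active means visually confirmed hit in the image check and inhibition above 20%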;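 on inhibition: signal is fraction of cell area covered by stained E-selectin grains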;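 on nuclei count: 100% = median nuclei count of all wells on the same plate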). The note with it: HUVEC TNFalpha-induced E-selectin immunofluorescence imaging, at 2 µM; inhibition: stronger effect = higher value; nuclei count: measured here: cell number, toxicity.
Test [4] is described as follows: Primary imaging screen for DUSP6 inhibitors that restore phospho-Erk in transfected HeLa cells, chemical complementation (AID 609).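 On inhibition: phospho-Erk level distribution per well compared with pooled transfected vehicle control wells.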 The note with it: HeLa MKP-3 transfected, phospho-Erk imaging KS statistic, at 10 µM, cells stimulated with TPA for 15 min.
The target in test [5] is Dual specificity protein phosphatase 6 (Homo sapiens) (UniProt Q16828). The description is as above. The conditions noted are these: HeLa MKP-3 transfected, phospho-Erk imaging KS statistic; at 10 µM; stronger effect = higher value; cells stimulated with TPA for 15 min.
Chain of Dual specificity protein phosphatase 6 (Homo sapiens) (Q16828 whole entry, looked up): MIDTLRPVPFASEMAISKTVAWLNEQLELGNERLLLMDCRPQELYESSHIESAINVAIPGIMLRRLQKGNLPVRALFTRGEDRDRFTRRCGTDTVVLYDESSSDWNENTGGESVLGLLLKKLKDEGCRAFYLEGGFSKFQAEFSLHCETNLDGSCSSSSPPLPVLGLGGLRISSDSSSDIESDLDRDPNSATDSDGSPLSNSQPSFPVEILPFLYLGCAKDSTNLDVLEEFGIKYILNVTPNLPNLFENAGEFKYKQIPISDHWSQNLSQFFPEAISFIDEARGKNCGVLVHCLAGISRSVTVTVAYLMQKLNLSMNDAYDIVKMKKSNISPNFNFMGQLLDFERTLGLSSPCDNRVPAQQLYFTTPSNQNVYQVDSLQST
Test [6] concerns the target Voltage-gated potassium channel subunit beta-2 (Rattus norvegicus) (UniProt P62483). Briefly: inhibitors of rat Kvbeta2 reductase activity – biochemical, NADPH fluorescence, primary screen (AID 622;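 active means fluorescence slope higher than the sample average by over 3 SD, cut at about -0.22 in these data, passing the limit was not always enough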;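 further: slope of raw intensity against log time taken from 70 to 1610 s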). The note with it: recombinant KvBeta, 4-cyanobenzaldehyde reduction, at 10 µM, stronger effect = higher value.
Test [7] shares this target. In words: enhancers of rat Kvbeta2 NADPH turnover – biochemical, NADPH fluorescence, primary screen (AID 623;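 active means NADPH fluorescence slope more negative than the mean of all samples by about 3 SD, 99.7% confidence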;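 further: fluorescence intensity change per second fitted from 20 to 320 s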). The note with it: Recombinant KvBeta, NADPH fluorescence decrease slope, 10 min; at 10 µM; stronger effect = lower value.
Test [8] concerns the target Alpha-2C adrenergic receptor (Homo sapiens) (UniProt P18825). Briefly: compounds altering alpha2C-coupled GIRK flux – cell-based, HEK293 alpha2C/GIRK1/2, thallium flux, primary screen (AID 624;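 active means fluorescence slope after compound addition differing from the mean of all screened samples at 99.7% confidence, in either direction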;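 further: slope of fluorescence ratio to pre-addition baseline per second over 15 to 24 s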). The conditions noted are these: thallium flux BTC fluorescence, at 10 µM, actives lie on both sides.
Test [9] has as its target Muscarinic acetylcholine receptor M4 (Homo sapiens) (UniProt P08173). Briefly: M4-linked GIRK flux change, two-sided – cell-based, HEK293 M4/GIRK, thallium flux, BTC-AM, M4 allosteric agonist project, primary screen (AID 625;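 active means fluorescence slope after compound addition differing from the mean of all tested samples at 99.7% confidence, mostly higher but some lower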;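 further: thallium influx through GIRK channels coupled to M4 in HEK293 cells with BTC-AM dye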). The note with it: at 10 µM, actives lie on both sides.
Test [10] can be described thus: inhibitors of larval lipid processing in zebrafish, primary screen, whole organism, PED6 fluorescence, gall bladder and intestine (AID 686;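 active means a full or partial loss of lipid-probe fluorescence in the fish gall bladder, intestine or both, judged by eye; inactive means no fluorescence loss, or compound toxic to the fish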;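 further: larvae 5 to 7 days old with five fish per well; signal comes from phospholipase A2 cleavage of quenched PED6 carried via bile; overnight exposure to compound and PED6 before scoring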). The conditions noted are these: Zebrafish larvae PED6 lipid processing, fluorescence scoring; screened at 20 µM (by protocol).
Test [11] in a line: loss of swimming-algae plug formation – whole organism, Chlamydomonas reinhardtii, WT vs cilia-less mutant, absorbance, 96-well, primary screen (AID 463189;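 active means inhibition at or above 50% relative to wild type and mutant plate controls; inactive means inhibition below 50%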;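 further: 0% = wild type cc124 cells in DMSO and 100% = ciliumless bld1 mutant cells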). The note with it: Chlamydomonas reinhardtii gravitaxis, OD600 absorbance, 2 days; at 10 µM; stronger effect = higher value.
A short description of test [12]: blockers of RIG-like receptor reporter activation – cell-based, Sendai virus stimulus, luciferase, 10K MLSCN set, TLR/RLR signaling modifier project, primary screen (AID 602276;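 active means inhibition at or above 50% at 10 µM; inactive means inhibition below 50%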;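 further: firefly luciferase from ISG56 promoter only with Renilla not read in this screen; 0% = Sendai virus plus DMSO and 100% = medium plus DMSO without virus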). The note with it: HEK293 RL24 IRF3 luciferase reporter, at 10 µM, stronger effect = higher value.
A short description of test [13]: TLR3 IRF3 reporter activation blockers – cell-based, poly I:C stimulus, luciferase, 10K MLSCN set, primary screen (AID 602277;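 active means inhibition of the reporter signal at or above 50%; inactive means inhibition below 50%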). The conditions noted are these: HEK293-TLR3 RL24 IRF3 luciferase reporter, at 10 µM, stronger effect = higher value. On the technique in general: Reporter assays use an easily measured gene product as a stand-in for the process of interest.
Setting [14] is: measured here: cell density z-score.
Setting [15] is: measured here: nuclear c-Myc green intensity z-score.
Setting [16] is: measured here: nuclear pErk red intensity z-score, stronger effect = higher value.

Active and inactive are the calls of the source.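 How the source made its calls, unless noted: active means compounds giving at least 50% inhibition in the cell-based MKP-3 phosphatase rescue imaging test; inactive means the rest.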

Chain of Alpha-2C adrenergic receptor (Homo sapiens) (P18825 whole entry, looked up): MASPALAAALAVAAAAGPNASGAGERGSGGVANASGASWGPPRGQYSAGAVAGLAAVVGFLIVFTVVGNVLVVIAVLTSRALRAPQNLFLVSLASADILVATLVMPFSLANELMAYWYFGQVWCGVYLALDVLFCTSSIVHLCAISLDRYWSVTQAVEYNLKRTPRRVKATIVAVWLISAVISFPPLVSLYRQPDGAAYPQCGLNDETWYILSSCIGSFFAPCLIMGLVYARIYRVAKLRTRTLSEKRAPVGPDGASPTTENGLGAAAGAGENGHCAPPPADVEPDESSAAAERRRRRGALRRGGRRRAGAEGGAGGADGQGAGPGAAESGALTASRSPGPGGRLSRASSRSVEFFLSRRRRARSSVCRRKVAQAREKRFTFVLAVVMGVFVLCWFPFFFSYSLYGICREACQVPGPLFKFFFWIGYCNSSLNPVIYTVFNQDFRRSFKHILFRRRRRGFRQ
Chain of Muscarinic acetylcholine receptor M4 (Homo sapiens) (P08173 whole entry, looked up): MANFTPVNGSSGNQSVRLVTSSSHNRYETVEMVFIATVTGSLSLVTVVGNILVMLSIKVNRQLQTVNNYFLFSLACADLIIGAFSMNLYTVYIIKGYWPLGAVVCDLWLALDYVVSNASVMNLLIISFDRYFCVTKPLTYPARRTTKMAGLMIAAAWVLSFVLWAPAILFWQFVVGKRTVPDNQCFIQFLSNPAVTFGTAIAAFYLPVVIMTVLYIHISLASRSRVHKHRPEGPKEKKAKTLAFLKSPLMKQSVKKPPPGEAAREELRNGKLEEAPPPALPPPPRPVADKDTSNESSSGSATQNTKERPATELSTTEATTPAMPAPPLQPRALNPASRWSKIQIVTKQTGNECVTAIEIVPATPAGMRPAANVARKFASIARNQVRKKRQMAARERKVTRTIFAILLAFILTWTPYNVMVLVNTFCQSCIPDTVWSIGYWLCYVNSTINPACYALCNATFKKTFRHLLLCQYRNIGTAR
Chain of Voltage-gated potassium channel subunit beta-2 (Rattus norvegicus) (P62483 whole entry, looked up): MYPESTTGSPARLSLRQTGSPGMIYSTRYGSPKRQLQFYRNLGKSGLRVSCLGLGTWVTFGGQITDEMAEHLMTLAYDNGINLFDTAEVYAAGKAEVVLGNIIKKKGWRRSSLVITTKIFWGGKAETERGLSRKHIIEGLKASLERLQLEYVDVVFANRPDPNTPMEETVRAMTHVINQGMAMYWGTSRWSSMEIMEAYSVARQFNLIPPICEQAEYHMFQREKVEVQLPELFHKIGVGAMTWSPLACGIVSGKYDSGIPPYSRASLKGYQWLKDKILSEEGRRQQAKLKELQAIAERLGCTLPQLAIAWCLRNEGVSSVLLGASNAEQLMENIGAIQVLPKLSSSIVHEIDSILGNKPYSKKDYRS

With `CCN(CC)CCCN1C(=O)C(=O)/C(=C(/O)c2ccc(C)cc2)C1c1ccccn1` (configuration not stated), the cell count in [1] is 546. Also, the inhibition is -2.6% (inactive) in test [1]; -85.1% (inactive) in test [3]; -2.29% (inactive) in test [5]; -0.742% (inactive) in test [11]; -25.3% (inactive) in test [12]; -18.7% (inactive) in test [13]. In addition, the inhibition of aggregation in test [2] is 21% (inactive). Also, the nuclei count was 134% in [2] and 144% in [3]. Moreover, the results for the z-score in [4] (setting [14]), in [4] (setting [15]) and in test [4] (setting [16]) were 0.34, -0.315 and -0.132, respectively. The values for the fluorescence slope in [6] and in test [9] were -0.45 (inactive) and 0.00497 (inactive), respectively. Further, the NADPH fluorescence slope in [7] was -3.6e-05 (inactive). Further, the slope in [8] is 0.0052 (inactive). The result in [10] was inactive.
Turning to `O=C(Nc1nccs1)NC(C(F)(F)F)C(F)(F)F`, the cell count in [1] turned out to be 620. The inhibition was 10.3% (inactive) in test [1]; 14.4% (inactive) in test [3]; 3.49% (inactive) in test [5]; 28.7% (inactive) in test [11]; 22.5% (inactive) in [12]; 33.5% (inactive) in [13]. Also, the inhibition of aggregation in test [2] is -10.4% (inactive). Further, the figures for the nuclei count in [2] and in test [3] were 101% and 95.3%, respectively. The z-score in [4] (setting [14]) is 0.47; in [4] (setting [15]), -0.00766; in test [4] (setting [16]), -0.375. Also, the fluorescence slope is -0.522 (inactive) in test [6] and 0.00652 (inactive) in [9]. For the same molecule, in [7], the NADPH fluorescence slope is -4.1e-05 (inactive). Further, the slope in test [8] was 0.00624 (inactive). Further, in [10], the molecule was classed as inactive.
For `COc1ccccc1C1(CC(=O)N2CCOCC2)CCOC(C(C)C)C1` (configuration not stated), the cell count in [1] stood at 506. Besides, the inhibition in [1] is -6.5% (inactive); in test [3], 3.2% (inactive); in test [5], 5.95% (inactive); in [11] it was 12.8% (inactive); in test [12] it was -1.02% (inactive); in test [13], -0.559% (inactive). For the same molecule, the inhibition of aggregation in test [2] is -10.9% (inactive). The values for the nuclei count in test [2] and in test [3] were 102% and 131%, respectively. Also, the z-score in [4] (setting [14]) is 0.755; in test [4] (setting [15]), 0.316; in test [4] (setting [16]), 1.01. Moreover, the fluorescence slope in test [6] was -0.414 (inactive); in [9], 0.00519 (inactive). The NADPH fluorescence slope in test [7] was -4.7e-05 (inactive). Further, the slope in [8] is 0.00593 (inactive). In addition, the outcome in [10] was inactive.
On to `Cc1ccc(-c2nnc(-c3cccc(Br)c3)o2)cc1`, for which the cell count in test [1] turned out to be 512. The inhibition is -1.8% (inactive) in test [1]; -41.7% (inactive) in test [3]; -15.1% (inactive) in test [5]; 8.63% (inactive) in test [11]; -18% (inactive) in test [12]; -64% (inactive) in test [13]. Further, in test [2], the inhibition of aggregation is -23.2% (inactive). Further, the results for the nuclei count in test [2] and in test [3] were 96.1% and 126%, respectively. The z-score in [4] (setting [14]) worked out at 0.516; in [4] (setting [15]) it was 0.261; in test [4] (setting [16]) it was 0.911. Further, the fluorescence slope in test [6] was -0.487 (inactive); in test [9], 0.00652 (inactive). In test [7], the NADPH fluorescence slope is -9.8e-05 (inactive). For the same molecule, the slope in [8] is 0.00623 (inactive). The outcome in [10] was inactive.
With `CCc1cc2c(=O)c(-c3nc4ccccc4[nH]3)coc2cc1OC(=O)N1CCOCC1`, the cell count in test [1] stood at 666. Further, the inhibition in [1] is -4.8% (inactive); in [3] it was -44.8% (inactive); in test [5] it was -9.53% (inactive); in test [11], -11.5% (inactive); in test [12], -4.36% (inactive); in [13], -9.08% (inactive). In addition, the inhibition of aggregation in test [2] was -15.2% (inactive). Besides, the nuclei count in test [2] was 126%; in test [3] it was 149%. The z-score is 0.051 in test [4] (setting [14]), 0.477 in [4] (setting [15]) and -0.475 in test [4] (setting [16]). The fluorescence slope was -0.483 (inactive) in [6] and 0.00565 (inactive) in test [9]. Moreover, the NADPH fluorescence slope in test [7] is -3e-05 (inactive). The slope in test [8] was 0.00512 (inactive). In [10], the call was inactive.
Regarding `COc1ccc(-c2onc(C)c2-c2ccccc2)c(O)c1`, in test [1], the cell count turned out to be 477. Moreover, the inhibition in [1] is 0.4% (inactive); in [3], -110% (inactive); in test [5], 1.98% (inactive); in test [11], -11.4% (inactive); in test [12], 8.8% (inactive); in [13], 32.3% (inactive). For the same molecule, the inhibition of aggregation in [2] is -9.9% (inactive). The nuclei count in [2] stood at 101%; in test [3] it was 112%. The values for the z-score in [4] (setting [14]), in test [4] (setting [15]) and in test [4] (setting [16]) were -0.0693, -0.0566 and -1.27, respectively. For the same molecule, the values for the fluorescence slope in test [6] and in test [9] were -0.441 (inactive) and 0.00531 (inactive), respectively. The NADPH fluorescence slope in [7] is -4.2e-06 (inactive). The slope in test [8] is 0.00908 (inactive). Moreover, the molecule was called inactive in [10].
Regarding `N#CCc1nc2c3c4c(sc3ncn2n1)CCCC4`, in test [1], the cell count came out at 436. Besides, the inhibition in [1] is -7.3% (inactive); in [3] it was -12.1% (inactive); in test [5] it was 5.95% (inactive); in test [11], 0.738% (inactive); in [12], 5.18% (inactive); in [13], -26.2% (inactive). In [2], the inhibition of aggregation was -155% (inactive). In addition, the nuclei count worked out at 1.9% in [2] and 130% in [3]. Moreover, the z-score in test [4] (setting [14]) stood at 0.106; in test [4] (setting [15]), 1.08; in test [4] (setting [16]), 0.152. In addition, the fluorescence slope in test [6] is -0.413 (inactive); in [9], 0.00496 (inactive). In addition, in test [7], the NADPH fluorescence slope was -4.9e-05 (inactive). In addition, the slope in [8] was 0.00471 (inactive). Besides, the molecule was called inactive in test [10].
In the case of `Cc1cc(Cn2ccnc2)c(C)cc1Cn1ccnc1`, the cell count in test [1] was found to be 637. In addition, the inhibition is -4.4% (inactive) in test [1]; -55.4% (inactive) in [3]; -7.67% (inactive) in test [5]; 139% (active) in test [11]; 19.2% (inactive) in [12]; 17.7% (inactive) in test [13]. In addition, the inhibition of aggregation in test [2] was 7.9% (inactive). The nuclei count in test [2] came out at 100%; in test [3], 124%. Further, the z-score is -0.00236 in [4] (setting [14]), 1.89 in test [4] (setting [15]) and -0.864 in test [4] (setting [16]). Also, the fluorescence slope in test [6] is -0.463 (inactive); in test [9] it was 0.0041 (inactive). The NADPH fluorescence slope in test [7] is -0.000121 (inactive). Besides, the slope in test [8] was 0.00445 (inactive). Further, the outcome in test [10] was inactive.
As to `CC1(C)Cc2c(c(-c3ccccc3)nc(N3CCCC3)c2C(N)=O)CO1`, the cell count in test [1] amounted to 496. For the same molecule, the inhibition in test [1] was -6% (inactive); in test [3] it was -130% (inactive); in [5] it was -6.59% (inactive); in test [11], -0.193% (inactive); in [12], 16.5% (inactive); in test [13], 21.4% (inactive). For the same molecule, the inhibition of aggregation in test [2] is 15.7% (inactive). Also, the nuclei count was 102% in test [2] and 142% in [3]. Moreover, the z-score in [4] (setting [14]) is -1.1; in [4] (setting [15]), 1.34; in [4] (setting [16]), -0.38. Besides, the fluorescence slope in test [6] is -0.473 (inactive); in [9] it was 0.00451 (inactive). For the same molecule, in test [7], the NADPH fluorescence slope was -0.000128 (inactive). Moreover, in [8], the slope was 0.0059 (inactive). Moreover, the outcome in test [10] was “inactive; toxic”.

For orientation: inhibition means the change of the read-out against control, counted positive when it falls.

For the origin of these results see PubChem BioAssay.
